Results published in PubChem BioAssay.
Active and inactive are the calls of the source.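 Rule for the calls: active = thallium flux through the channel raised or lowered by more than 3 SD from vehicle-only wells, actives on both sides; inactive = the rest.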

The compounds below were run on R275C/beta2Delta (assay: BK channel mutant inhibitors and activators – cell-based, U2OS BacMam, thallium flux, beta subunits, selectivity assay, profiling panel (AID 1259406;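 note: initial slope of Thallos dye fluorescence rise after thallium is added; log ratio against the mean of 0.3% DMSO vehicle wells on the same plate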)). Conditions: U2OS BacMam BK variants, at 30 µM.
`O=C(OCCSc1sccc1[N+](=O)[O-])c1ccc(Cl)cc1` was tested, and the log fold change Tl+ flux was 0.0149 (inactive). With `Oc1c(Cl)cc(Cl)cc1C=Nc1nccs1` the log fold change Tl+ flux was 0.0936 (active). With `Cc1cc(NC(=O)Nc2nc(-c3ccc(C)c(Cl)c3)c(C)s2)c(C(F)(F)F)o1` the log fold change Tl+ flux was 0.015 (inactive). With `COCCCNC(=O)C(C#N)=CN(C)C` the log fold change Tl+ flux was -0.0395 (inactive). `O=C1c2cc(S(=O)(=O)O)ccc2CCC1S(=O)(=O)O` (configuration not stated) was tested, and the log fold change Tl+ flux was 0.151 (active). `CN(C)c1ccc(C=NNC(N)=S)c(Cl)c1` was tested, and the log fold change Tl+ flux was -0.0612 (inactive). With `CC(C)=CC(C)=NNc1c([N+](=O)[O-])cc(C(F)(F)F)cc1[N+](=O)[O-]` the log fold change Tl+ flux was -0.0753 (inactive).

The compounds below were run on R275C/beta4 in the same assay as above. Conditions: U2OS BacMam BK variants, at 30 µM.
With `COC(=O)c1ccc(C=Cc2cccc(Cl)c2)s1` the log fold change Tl+ flux was -0.0416 (inactive). For `COc1ccc(C(=O)NNC(=O)c2c(OC)cc(C(F)(F)F)cc2C(F)(F)F)cc1`, the log fold change Tl+ flux was 0.021 (inactive). In the case of `Cn1c(SCCS(=O)(=O)c2ccc(OC(F)(F)F)cc2)nnc1C(F)(F)F`, the log fold change Tl+ flux is reported as -0.0219 (inactive). In the case of `O=C(O)c1cccc(CSc2cccs2)c1`, the log fold change Tl+ flux is reported as 0.0269 (inactive). For `Cc1onc(-c2c(Cl)cccc2Cl)c1C1=NCCO1`, the log fold change Tl+ flux was 0.0277 (inactive). With `CCOC(=O)c1cc(CC)sc1NC(=O)C(Cl)(Cl)Cl` the log fold change Tl+ flux was -0.00727 (inactive). With `Cc1nn(-c2ccccc2)nc1C(=O)NNC(=O)CSCc1cccc2ccccc12` the log fold change Tl+ flux was 0.097 (active). `Cc1oc(S(=O)(=O)N2CCOCC2)cc1C(=O)Nc1ccc(F)cc1` was tested, and the log fold change Tl+ flux was 0.00598 (inactive). For `Cc1ccc(S(=O)(=O)NC(=O)Nc2nc(-c3ccc(C)c(Cl)c3)c(C)s2)cc1`, the log fold change Tl+ flux was 0.211 (active). `CCCn1c(=O)c(Br)cn(-c2ccccc2C)c1=O` was tested, and the log fold change Tl+ flux was 0.00534 (inactive). In the case of `CCOC(=O)Cn1c(-c2c(Cl)cccc2Cl)noc1=O`, the log fold change Tl+ flux is reported as -0.018 (inactive). In the case of `Cc1nn(C)c(NCc2cccs2)c1[N+](=O)[O-]`, the log fold change Tl+ flux is reported as -0.0356 (inactive). In the case of `Nc1ccc(Cl)cc1-c1nc2ccccc2[nH]1`, the log fold change Tl+ flux is reported as -0.0366 (inactive). With `COC(=O)CC1(C(=O)OC)Oc2ccc(Br)cc2C(=O)N1c1cccc(Cl)c1Cl` (configuration not stated) the log fold change Tl+ flux was -0.204 (active). For `Cc1c(C(=O)Nc2ccc(N3CCOCC3)c(Cl)c2)cnn1-c1ccc(F)cc1`, the log fold change Tl+ flux was 0.0362 (inactive). For `CC(=O)OCC(OC(C)=O)C(OC(C)=O)C(OC(C)=O)C(C#N)OC(C)=O` (configuration not stated), the log fold change Tl+ flux was -0.0186 (inactive). For `C#CC1(NC(=O)c2ccc(-c3ccc(CC)cc3)cc2)CCCCC1`, the log fold change Tl+ flux was 0.0306 (inactive). In the case of `Cc1cnc(N)c(C)n1`, the log fold change Tl+ flux is reported as -0.0212 (inactive). For `CCOC(=O)c1ccc(N2CCOCC2)c(N=Cc2cc(Cl)cc(Cl)c2O)c1`, the log fold change Tl+ flux was 0.128 (active). In the case of `O=C(CC(=O)NNC(=O)c1ccc(F)cc1)NNC(=O)c1ccc(F)cc1`, the log fold change Tl+ flux is reported as -0.00647 (inactive). In the case of `Cc1ccccc1C=C1N=C(c2ccccc2)OC1=O`, the log fold change Tl+ flux is reported as 0.00185 (inactive). In the case of `O=C(CCn1nc(-c2ccc(F)cc2)ccc1=O)NCc1ccccc1`, the log fold change Tl+ flux is reported as 0.037 (inactive). For `N=c1c(C(N)=O)cc2c(=O)n3ccccc3nc2n1Cc1ccco1`, the log fold change Tl+ flux was -0.00879 (inactive). For `Cc1nn(-c2ccccc2)nc1CNC(=O)COc1ccccc1`, the log fold change Tl+ flux was -0.0424 (inactive). `Cc1cc(C)n2nc(Sc3ncccc3[N+](=O)[O-])nc2n1` was tested, and the log fold change Tl+ flux was 0.00925 (inactive). With `CCOC(=O)NN=C(C)C(C)=NNC(=O)OCC` the log fold change Tl+ flux was -0.0094 (inactive). `CC(C)(C)NC(=O)NCCO` was tested, and the log fold change Tl+ flux was 0.00214 (inactive). With `Cc1ccccc1S(=O)(=O)NCc1ccc(N2CCN(C)CC2)cc1` the log fold change Tl+ flux was 0.0244 (inactive). With `CN(C1CCCCC1)S(=O)(=O)c1cccs1` the log fold change Tl+ flux was -0.025 (inactive). With `O=C(CN1c2ccccc2Sc2ccccc21)NN=Cc1ccco1` the log fold change Tl+ flux was 0.0737 (inactive). For `CC(=O)Nc1ccc(OCC(=O)N2CCN(c3ncc(C(F)(F)F)cc3Cl)CC2)cc1`, the log fold change Tl+ flux was 0.0246 (inactive). For `Cc1ccc(S(=O)(=O)Oc2c(Cc3ccccc3)c(=O)n(C)c3ccccc23)cc1`, the log fold change Tl+ flux was -0.0625 (inactive). For `CCN1CCC(O)(C#Cc2ccccc2)CC1`, the log fold change Tl+ flux was -0.01 (inactive). For `O=C(OCCSc1sccc1[N+](=O)[O-])c1ccc(Cl)cc1`, the log fold change Tl+ flux was -0.01 (inactive). For `Oc1c(Cl)cc(Cl)cc1C=Nc1nccs1`, the log fold change Tl+ flux was 0.0731 (inactive). In the case of `Cc1cc(NC(=O)Nc2nc(-c3ccc(C)c(Cl)c3)c(C)s2)c(C(F)(F)F)o1`, the log fold change Tl+ flux is reported as 0.0593 (inactive). In the case of `COCCCNC(=O)C(C#N)=CN(C)C`, the log fold change Tl+ flux is reported as -0.0325 (inactive). With `O=C1c2cc(S(=O)(=O)O)ccc2CCC1S(=O)(=O)O` (configuration not stated) the log fold change Tl+ flux was 0.0299 (inactive). `CN(C)c1ccc(C=NNC(N)=S)c(Cl)c1` was tested, and the log fold change Tl+ flux was -0.244 (active). In the case of `CC(C)=CC(C)=NNc1c([N+](=O)[O-])cc(C(F)(F)F)cc1[N+](=O)[O-]`, the log fold change Tl+ flux is reported as -0.00952 (inactive).

These compounds were tested on R275C/Slo1WT/beta2 in the same assay as above. Conditions: U2OS BacMam BK variants, at 30 µM.
With `COC(=O)c1ccc(C=Cc2cccc(Cl)c2)s1` the log fold change Tl+ flux was -0.104 (active). `COc1ccc(C(=O)NNC(=O)c2c(OC)cc(C(F)(F)F)cc2C(F)(F)F)cc1` was tested, and the log fold change Tl+ flux was 0.015 (inactive). With `Cn1c(SCCS(=O)(=O)c2ccc(OC(F)(F)F)cc2)nnc1C(F)(F)F` the log fold change Tl+ flux was -0.0104 (inactive). For `O=C(O)c1cccc(CSc2cccs2)c1`, the log fold change Tl+ flux was 0.0372 (inactive). For `Cc1onc(-c2c(Cl)cccc2Cl)c1C1=NCCO1`, the log fold change Tl+ flux was -0.00731 (inactive). For `CCOC(=O)c1cc(CC)sc1NC(=O)C(Cl)(Cl)Cl`, the log fold change Tl+ flux was -0.00449 (inactive). With `Cc1nn(-c2ccccc2)nc1C(=O)NNC(=O)CSCc1cccc2ccccc12` the log fold change Tl+ flux was 0.0123 (inactive). In the case of `Cc1oc(S(=O)(=O)N2CCOCC2)cc1C(=O)Nc1ccc(F)cc1`, the log fold change Tl+ flux is reported as -0.0174 (inactive). For `Cc1ccc(S(=O)(=O)NC(=O)Nc2nc(-c3ccc(C)c(Cl)c3)c(C)s2)cc1`, the log fold change Tl+ flux was 0.0547 (inactive). In the case of `CCCn1c(=O)c(Br)cn(-c2ccccc2C)c1=O`, the log fold change Tl+ flux is reported as 0.0347 (inactive). With `CCOC(=O)Cn1c(-c2c(Cl)cccc2Cl)noc1=O` the log fold change Tl+ flux was 0.00072 (inactive). In the case of `Cc1nn(C)c(NCc2cccs2)c1[N+](=O)[O-]`, the log fold change Tl+ flux is reported as -0.0229 (inactive). For `Nc1ccc(Cl)cc1-c1nc2ccccc2[nH]1`, the log fold change Tl+ flux was 0.00169 (inactive). In the case of `COC(=O)CC1(C(=O)OC)Oc2ccc(Br)cc2C(=O)N1c1cccc(Cl)c1Cl` (configuration not stated), the log fold change Tl+ flux is reported as -0.0135 (inactive). `Cc1c(C(=O)Nc2ccc(N3CCOCC3)c(Cl)c2)cnn1-c1ccc(F)cc1` was tested, and the log fold change Tl+ flux was 0.000473 (inactive). `CC(=O)OCC(OC(C)=O)C(OC(C)=O)C(OC(C)=O)C(C#N)OC(C)=O` (configuration not stated) was tested, and the log fold change Tl+ flux was -0.0705 (inactive). `C#CC1(NC(=O)c2ccc(-c3ccc(CC)cc3)cc2)CCCCC1` was tested, and the log fold change Tl+ flux was -0.00603 (inactive). With `Cc1cnc(N)c(C)n1` the log fold change Tl+ flux was 0.0123 (inactive). In the case of `CCOC(=O)c1ccc(N2CCOCC2)c(N=Cc2cc(Cl)cc(Cl)c2O)c1`, the log fold change Tl+ flux is reported as 0.0153 (inactive). For `O=C(CC(=O)NNC(=O)c1ccc(F)cc1)NNC(=O)c1ccc(F)cc1`, the log fold change Tl+ flux was -0.086 (inactive). For `Cc1ccccc1C=C1N=C(c2ccccc2)OC1=O`, the log fold change Tl+ flux was 0.0353 (inactive). For `O=C(CCn1nc(-c2ccc(F)cc2)ccc1=O)NCc1ccccc1`, the log fold change Tl+ flux was 0.000143 (inactive). With `N=c1c(C(N)=O)cc2c(=O)n3ccccc3nc2n1Cc1ccco1` the log fold change Tl+ flux was 0.0143 (inactive). With `Cc1nn(-c2ccccc2)nc1CNC(=O)COc1ccccc1` the log fold change Tl+ flux was 0.0189 (inactive). With `Cc1cc(C)n2nc(Sc3ncccc3[N+](=O)[O-])nc2n1` the log fold change Tl+ flux was 0.0318 (inactive). `CCOC(=O)NN=C(C)C(C)=NNC(=O)OCC` was tested, and the log fold change Tl+ flux was 0.0167 (inactive). With `CC(C)(C)NC(=O)NCCO` the log fold change Tl+ flux was -0.03 (inactive). In the case of `Cc1ccccc1S(=O)(=O)NCc1ccc(N2CCN(C)CC2)cc1`, the log fold change Tl+ flux is reported as -0.0187 (inactive). For `CN(C1CCCCC1)S(=O)(=O)c1cccs1`, the log fold change Tl+ flux was 0.0321 (inactive). In the case of `O=C(CN1c2ccccc2Sc2ccccc21)NN=Cc1ccco1`, the log fold change Tl+ flux is reported as 0.032 (inactive). `CC(=O)Nc1ccc(OCC(=O)N2CCN(c3ncc(C(F)(F)F)cc3Cl)CC2)cc1` was tested, and the log fold change Tl+ flux was 0.0473 (inactive). With `Cc1ccc(S(=O)(=O)Oc2c(Cc3ccccc3)c(=O)n(C)c3ccccc23)cc1` the log fold change Tl+ flux was 0.0422 (inactive). `CCN1CCC(O)(C#Cc2ccccc2)CC1` was tested, and the log fold change Tl+ flux was 0.0236 (inactive). For `O=C(OCCSc1sccc1[N+](=O)[O-])c1ccc(Cl)cc1`, the log fold change Tl+ flux was 0.0278 (inactive). For `Oc1c(Cl)cc(Cl)cc1C=Nc1nccs1`, the log fold change Tl+ flux was 0.0241 (inactive). In the case of `Cc1cc(NC(=O)Nc2nc(-c3ccc(C)c(Cl)c3)c(C)s2)c(C(F)(F)F)o1`, the log fold change Tl+ flux is reported as 0.0144 (inactive). `COCCCNC(=O)C(C#N)=CN(C)C` was tested, and the log fold change Tl+ flux was 0.0541 (inactive). With `O=C1c2cc(S(=O)(=O)O)ccc2CCC1S(=O)(=O)O` (configuration not stated) the log fold change Tl+ flux was -0.0389 (inactive). With `CN(C)c1ccc(C=NNC(N)=S)c(Cl)c1` the log fold change Tl+ flux was -0.154 (active). In the case of `CC(C)=CC(C)=NNc1c([N+](=O)[O-])cc(C(F)(F)F)cc1[N+](=O)[O-]`, the log fold change Tl+ flux is reported as 0.0191 (inactive).
